Experiment [1] in a line: small molecules captured by biotinylated probe aFSTL3 – biochemical, small-molecule microarray, fluorescence 635/667, stem cell growth factor project, primary screen (AID 1064).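 Further: measures binding of the biotinylated anti-FSTL3 antibody to printed compounds.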 Conditions: higher = more signal.
Experiment [2] can be described thus: binders from COS7 lysate, DM2A8 probe, primary screen, torsin A project, cell lysate, small-molecule microarray, fluorescence 635/667 (AID 1065). The conditions noted are these: higher = more signal, COS7 lysate expressing mutant human TOR1A.
Experiment [3] in a line: small molecules captured by biotinylated probe aFGF2 – biochemical, small-molecule microarray, fluorescence 635/667, stem cell growth factor project, primary screen (AID 1067).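 Further: measures binding of biotinylated aFGF2 protein to printed compounds on slides; z-score merges feature fluorescence and signal-to-noise across triplicate slides.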 The conditions noted are these: higher = more signal.
A short description of experiment [4]: small molecules captured by biotinylated probe aFGF10 – biochemical, small-molecule microarray, fluorescence 635/667, stem cell growth factor project, primary screen (AID 1071).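 Further: score merges 667 nm spot intensity and signal to noise from triplicate slides.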 Conditions: higher = more signal.
Experiment [5] addresses Neurogenic locus notch homolog protein 2 (Homo sapiens) (UniProt Q04721). In words: small molecules binding Notch2 protein – biochemical, small-molecule microarray, 635 nm fluorescence, stem cell growth factors, primary screen (AID 1073). The conditions noted are these: higher = more signal.
Experiment [6] deals with Pro-neuregulin-1, membrane-bound isoform (Homo sapiens) (UniProt Q02297). In words: small molecules binding neuregulin-1 protein – biochemical, small-molecule microarray, fluorescence 635/667, psychiatric disease protein project, primary screen (AID 1075).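 Further: score combines 667 nm spot fluorescence with signal to noise.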 The conditions noted are these: NRG1 binding, 635 nm fluorescence, higher = more signal.
For experiment [7], the system named is Neuregulin-1 EGF-like domain. In words: small molecules binding NRG1 EGF domain – biochemical, small-molecule microarray, 635 nm fluorescence, primary screen (AID 1081).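 Further: binding of the protein to compounds printed on small-molecule microarray slides.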 The conditions noted are these: higher = more signal.
Experiment [8] is described as follows: FRG1 expression reporter modulators in myotubes – cell-based, C2C12 myotubes, firefly/Renilla luciferase, luminescence, FRG1 inhibition for FSHD, primary screen (AID 1084). The conditions noted are these: FRG1 promoter luciferase, higher = more signal, called active from +8 up or from −8 down.
Experiment [9] can be described thus: small molecules captured by biotinylated probe aFST – biochemical, small-molecule microarray, fluorescence 635/667, stem cell growth factor project, primary screen (AID 1086).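 Further: score merges 667 nm fluorescence with signal-to-noise of each printed compound spot.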 The conditions noted are these: higher = more signal.
Experiment [10] can be described thus: binders of probe aHhip on microarray, primary screen, stem cell growth factor project, biochemical, small-molecule microarray, fluorescence 635/667 (AID 1087).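 Further: score merges spot fluorescence at 667nm with spot signal to noise ratio.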 Conditions: higher = more signal.
The test system of experiment [11] is PRMT1 (protein arginine N-methyltransferase 1). In words: small molecules binding arginine methyltransferase PRMT1 – biochemical, small-molecule microarray, 635 nm fluorescence, primary screen (AID 1088).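 Further: binding of Prmt1 protein to compounds spotted on small-molecule microarray slides.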 The conditions noted are these: higher = more signal.
A short description of experiment [12]: growth effects on S. cerevisiae YJM789 – YJM789 clinical isolate, OD600, 24 h, basal, primary screen (AID 1089).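 Further: growth of clinical yeast isolate S. cerevisiae YJM 789 seeded 1000 cells per well; test concentration not given here.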 Conditions: higher = more signal, called active from +8 up or from −8 down.
The nature of experiment [13]: S. pombe growth modifiers, basal conditions – strain 972, OD600, 24 h, no modulator, primary screen (AID 1090).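 Further: basal condition with compound alone and no growth modifier present; test concentration not given here.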 Conditions: S. pombe 972 growth, higher = more signal, called active from +8 up or from −8 down.
Experiment [14] can be described thus: budding yeast growth modifiers under rapamycin – strain BY4716, OD600, 96 h, primary screen (AID 1091). Further: test concentration not given here. The conditions noted are these: S. cerevisiae BY4716 + rapamycin, higher = more signal, called active from +8 up or from −8 down.
Experiment [15] has as its target Torsin-1A-interacting protein 2 (Homo sapiens) (UniProt Q8NFQ8). In words: small molecules binding lysate-expressed LULL1 – cell lysate, human LULL1 lysate, 635/667 nm fluorescence, primary screen (AID 1092).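 Further: probe is lysate of COS7 cells overexpressing human LULL1; score merges per-feature 667 nm fluorescence with signal-to-noise.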 Conditions: small-molecule microarray, hLULL1 lysate binding, 635 nm fluorescence; higher = more signal.
The nature of experiment [16]: optical density change of DRC41 E. coli – strain DRC41, OD650, 24 h, E. coli filamentation project, primary screen (AID 1093).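 Further: MC1000 strain lacking acrAB efflux and sulA so SOS filamentation is blocked; test concentration not given here.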 Conditions: E. coli DRC41 growth, higher = more signal, called active from +8 up or from −8 down.
Experiment [17] can be described thus: probe aLefty2 binding to arrayed compounds – biochemical, biotinylated probe, 635/667 nm fluorescence, primary screen (AID 1094).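 Further: score merges spot fluorescence near 667 nm with spot signal-to-noise ratio.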 The conditions noted are these: small-molecule microarray, higher = more signal.
The subject of experiment [18] is Noggin (protein binding on small-molecule microarray). In words: small molecules binding Noggin protein – biochemical, 635/667 nm fluorescence, primary screen (AID 1095).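 Further: score merges 667 nm feature fluorescence with signal to noise over triplicate slides.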 The conditions noted are these: 635 nm fluorescence, higher = more signal.
The target of experiment [19] is Neurogenic locus notch homolog protein 3 (Homo sapiens) (UniProt Q9UM47). In words: small molecules binding NOTCH3 protein – biochemical, 635/667 nm fluorescence, primary screen (AID 1096). Conditions: small-molecule microarray, 635 nm fluorescence, higher = more signal.
Experiment [20] can be described thus: probe aEGFR binding to arrayed compounds – biochemical, biotinylated probe, 635/667 nm fluorescence, primary screen (AID 1097).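 Further: probe is a biotinylated anti-EGFR antibody binding compounds printed on slides; score combines fluorescence near 667 nm and signal to noise of each spot.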 The conditions noted are these: small-molecule microarray, higher = more signal.

The structures appear in SMILES notation. Calls of active or inactive are those of the source.

Chain of Pro-neuregulin-1, membrane-bound isoform (Homo sapiens) (Q02297 whole entry, looked up, the tested form may be a part, canonical isoform): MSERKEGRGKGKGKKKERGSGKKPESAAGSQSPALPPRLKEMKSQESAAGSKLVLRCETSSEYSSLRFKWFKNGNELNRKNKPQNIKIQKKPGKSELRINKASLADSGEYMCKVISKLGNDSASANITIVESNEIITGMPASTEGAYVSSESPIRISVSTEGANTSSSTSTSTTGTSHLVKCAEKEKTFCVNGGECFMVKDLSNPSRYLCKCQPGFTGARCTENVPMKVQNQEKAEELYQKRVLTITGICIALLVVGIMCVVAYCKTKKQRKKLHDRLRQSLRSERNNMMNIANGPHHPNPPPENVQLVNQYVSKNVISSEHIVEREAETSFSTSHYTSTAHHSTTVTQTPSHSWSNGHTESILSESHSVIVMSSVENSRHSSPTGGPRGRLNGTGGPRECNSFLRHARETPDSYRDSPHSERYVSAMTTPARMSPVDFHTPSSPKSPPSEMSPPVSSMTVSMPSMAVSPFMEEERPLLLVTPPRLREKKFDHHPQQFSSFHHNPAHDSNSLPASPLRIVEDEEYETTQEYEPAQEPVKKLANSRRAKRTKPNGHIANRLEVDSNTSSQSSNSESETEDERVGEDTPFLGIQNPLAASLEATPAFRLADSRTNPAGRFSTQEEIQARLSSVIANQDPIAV
Chain of Torsin-1A-interacting protein 2 (Homo sapiens) (Q8NFQ8 whole entry, looked up): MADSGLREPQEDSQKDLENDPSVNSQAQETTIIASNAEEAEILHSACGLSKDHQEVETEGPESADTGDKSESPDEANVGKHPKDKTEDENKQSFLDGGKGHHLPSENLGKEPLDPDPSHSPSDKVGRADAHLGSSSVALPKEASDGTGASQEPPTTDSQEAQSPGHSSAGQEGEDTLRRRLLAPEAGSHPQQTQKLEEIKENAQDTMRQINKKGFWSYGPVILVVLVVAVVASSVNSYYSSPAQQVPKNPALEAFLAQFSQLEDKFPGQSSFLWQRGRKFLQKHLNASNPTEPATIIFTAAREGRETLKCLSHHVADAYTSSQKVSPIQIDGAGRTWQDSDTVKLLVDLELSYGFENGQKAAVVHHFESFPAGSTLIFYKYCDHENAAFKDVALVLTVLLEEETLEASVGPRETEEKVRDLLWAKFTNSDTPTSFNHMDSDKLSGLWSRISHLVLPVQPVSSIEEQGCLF
Chain of Neurogenic locus notch homolog protein 2 (Homo sapiens) (Q04721 whole entry, looked up, canonical isoform): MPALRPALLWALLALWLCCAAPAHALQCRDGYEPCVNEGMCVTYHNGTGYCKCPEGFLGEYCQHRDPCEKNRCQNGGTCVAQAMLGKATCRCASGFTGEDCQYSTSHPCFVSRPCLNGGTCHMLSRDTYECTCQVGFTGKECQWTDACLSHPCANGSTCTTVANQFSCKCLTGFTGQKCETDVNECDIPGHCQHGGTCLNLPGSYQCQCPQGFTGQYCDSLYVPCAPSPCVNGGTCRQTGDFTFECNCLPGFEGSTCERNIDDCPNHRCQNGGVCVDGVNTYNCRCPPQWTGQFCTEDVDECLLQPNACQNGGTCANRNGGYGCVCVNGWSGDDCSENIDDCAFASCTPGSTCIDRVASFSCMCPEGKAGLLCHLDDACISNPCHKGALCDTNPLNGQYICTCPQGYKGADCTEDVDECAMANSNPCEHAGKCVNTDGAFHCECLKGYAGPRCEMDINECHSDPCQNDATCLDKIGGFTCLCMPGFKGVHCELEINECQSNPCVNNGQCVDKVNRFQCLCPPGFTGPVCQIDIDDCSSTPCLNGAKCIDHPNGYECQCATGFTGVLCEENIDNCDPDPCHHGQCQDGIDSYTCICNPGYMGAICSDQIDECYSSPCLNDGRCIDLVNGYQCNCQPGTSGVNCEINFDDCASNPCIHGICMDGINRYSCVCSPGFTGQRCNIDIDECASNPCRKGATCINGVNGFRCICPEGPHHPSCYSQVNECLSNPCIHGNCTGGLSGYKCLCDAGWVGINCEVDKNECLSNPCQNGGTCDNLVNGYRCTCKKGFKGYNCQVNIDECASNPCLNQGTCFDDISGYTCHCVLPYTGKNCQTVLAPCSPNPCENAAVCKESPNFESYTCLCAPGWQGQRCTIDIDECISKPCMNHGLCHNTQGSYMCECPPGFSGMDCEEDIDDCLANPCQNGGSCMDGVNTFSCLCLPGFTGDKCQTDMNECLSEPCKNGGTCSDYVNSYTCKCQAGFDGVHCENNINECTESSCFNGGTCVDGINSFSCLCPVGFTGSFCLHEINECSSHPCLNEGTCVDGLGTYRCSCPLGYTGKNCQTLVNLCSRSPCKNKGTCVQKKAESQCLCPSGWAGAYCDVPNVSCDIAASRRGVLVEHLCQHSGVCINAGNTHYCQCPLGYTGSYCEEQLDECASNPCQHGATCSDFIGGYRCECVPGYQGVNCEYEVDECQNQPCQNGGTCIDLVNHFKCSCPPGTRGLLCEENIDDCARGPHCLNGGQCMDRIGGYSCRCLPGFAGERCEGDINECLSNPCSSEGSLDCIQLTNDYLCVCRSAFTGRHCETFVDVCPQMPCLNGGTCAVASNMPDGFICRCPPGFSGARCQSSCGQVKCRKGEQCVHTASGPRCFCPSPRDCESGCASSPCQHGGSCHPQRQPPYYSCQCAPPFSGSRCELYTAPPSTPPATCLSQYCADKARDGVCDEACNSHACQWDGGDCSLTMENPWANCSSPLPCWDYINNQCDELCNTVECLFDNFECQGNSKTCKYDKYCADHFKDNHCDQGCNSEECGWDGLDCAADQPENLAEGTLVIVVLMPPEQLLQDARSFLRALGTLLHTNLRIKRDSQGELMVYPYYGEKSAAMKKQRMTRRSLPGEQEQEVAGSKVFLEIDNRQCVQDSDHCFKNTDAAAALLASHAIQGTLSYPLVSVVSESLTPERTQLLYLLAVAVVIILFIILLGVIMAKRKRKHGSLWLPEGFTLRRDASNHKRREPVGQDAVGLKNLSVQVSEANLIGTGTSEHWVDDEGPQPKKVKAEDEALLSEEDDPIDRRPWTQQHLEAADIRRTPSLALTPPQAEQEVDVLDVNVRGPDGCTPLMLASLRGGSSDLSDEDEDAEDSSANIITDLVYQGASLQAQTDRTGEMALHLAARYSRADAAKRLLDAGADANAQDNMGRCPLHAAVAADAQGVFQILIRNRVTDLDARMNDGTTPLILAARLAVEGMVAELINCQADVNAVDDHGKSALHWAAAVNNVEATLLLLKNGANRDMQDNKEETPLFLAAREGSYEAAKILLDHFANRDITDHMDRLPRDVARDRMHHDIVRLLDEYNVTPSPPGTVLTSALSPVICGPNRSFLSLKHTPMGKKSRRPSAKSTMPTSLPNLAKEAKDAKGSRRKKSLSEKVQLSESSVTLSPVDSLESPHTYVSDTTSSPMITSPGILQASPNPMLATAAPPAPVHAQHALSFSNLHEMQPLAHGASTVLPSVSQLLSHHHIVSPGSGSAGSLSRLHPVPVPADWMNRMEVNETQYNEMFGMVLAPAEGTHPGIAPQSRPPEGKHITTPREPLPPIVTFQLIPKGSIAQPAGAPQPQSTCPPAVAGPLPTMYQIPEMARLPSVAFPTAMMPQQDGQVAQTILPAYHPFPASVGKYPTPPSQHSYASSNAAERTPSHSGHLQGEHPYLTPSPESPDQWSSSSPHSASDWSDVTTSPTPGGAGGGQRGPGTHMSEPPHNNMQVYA

For `C=CC[C@@H]1C=C[C@H](ON=C(C)CCC(=O)OC[C@H]2O[C@H](C#Cc3ccccc3)C=C[C@@H]2Oc2ccc(C)cc2)[C@@H](CO)O1`, the composite z-score in [1] is -0.566; in experiment [2], 0.692; in experiment [3], 0.0624; in experiment [4], 0.782; in [5], 1.12; in experiment [6] it was 0.661. Besides, the composite z-score in [7] is 0.984; in experiment [9] it was 0.203; in experiment [10] it was 0.0373; in experiment [11] it was 1.54; in [15] it was 2.2; in experiment [17], -0.116. The values for the composite z-score in experiment [18], in experiment [19] and in [20] were 0.615, 1.12 and 0.109, respectively. The z-score in experiment [8] was -0.349 (inactive); in experiment [12], 1.28 (inactive); in experiment [13], 0.275 (inactive); in [14], 1.06 (inactive); in experiment [16], 0.943 (inactive).
Consider `O=C1[C@H]2[C@H]3[C@H](O)[C@H](O)CC(=NOC[C@@H](O)COCc4ccco4)[C@H]3CC[C@H]2C(=O)N1Cc1ccccc1`, for which the composite z-score in experiment [1] is -0.414; in experiment [2] it was 1.33; in experiment [3], -0.21; in experiment [4], 0.17; in experiment [5], -0.224; in [6], -0.346. In addition, the composite z-score in experiment [7] was 0.299; in [9], -0.222; in [10], -0.132; in [11] it was 0.411; in experiment [15], -1.71; in [17], -0.148. In addition, the composite z-score in experiment [18] is 0.594; in experiment [19] it was -0.309; in experiment [20], -0.0973. For the same molecule, the z-score in experiment [8] was 0.272 (inactive); in experiment [12], -1.14 (inactive); in experiment [13], -1.05 (inactive); in [14] it was -1.11 (inactive); in [16], -0.518 (inactive).
As for `O=C1CCCC(C2=CCCCC2=O)C1` (stereo not given), the composite z-score in [1] was -0.31; in experiment [2], 0.213; in experiment [3], -0.0895; in [4], 0.0787; in experiment [5], 0.312; in experiment [6] it was -0.3. Besides, the composite z-score in [7] is 0.165; in experiment [9], 0.0915; in experiment [10], 0.157; in [11], 0.0732; in experiment [15] it was -0.168; in experiment [17], 0.02. Further, the composite z-score is 0.546 in experiment [18], 0.0934 in experiment [19] and -0.029 in experiment [20]. Further, the z-score is 0.222 (inactive) in experiment [8]; 0.222 (inactive) in experiment [12]; 0.65 (inactive) in [13]; 0.6 (inactive) in experiment [14]; 0.455 (inactive) in experiment [16].
Regarding `CO[C@H](C1CCCCC1)[C@H](C)C=CCC(=O)OCCCc1ccccc1`, the composite z-score in [1] is -0.13; in experiment [2], 0.216; in experiment [3], -0.155; in experiment [4], -0.104; in experiment [5] it was -0.163; in [6] it was -0.137. Further, the composite z-score in [7] was -0.647; in experiment [9] it was -0.175; in experiment [10], -0.145; in [11] it was -0.53; in experiment [15], -0.242; in experiment [17], -0.192. Besides, the composite z-score in [18] was -0.0107; in experiment [19] it was -0.226; in [20], -0.134. Moreover, the z-score is 0.567 (inactive) in experiment [8]; 1.37 (inactive) in experiment [12]; 0.5 (inactive) in experiment [13]; 1.49 (inactive) in [14]; -0.0775 (inactive) in experiment [16].
Turning to `CO[C@H]1COC(=O)CC=C[C@@H](C)[C@H](OC)COC(=O)CCC[C@@H]1C`, the composite z-score was -0.344 in experiment [1]; 1.58 in experiment [2]; -0.187 in experiment [3]; 0.238 in [4]; -0.438 in experiment [5]; -0.35 in experiment [6]. Further, the composite z-score in experiment [7] is -0.137; in experiment [9], -0.126; in experiment [10], 0.176; in experiment [11], 0.76; in [15], -0.552; in experiment [17], -0.17. For the same molecule, the composite z-score was 0.978 in experiment [18], 0.288 in experiment [19] and -0.163 in [20]. Also, the z-score was 0.444 (inactive) in [8]; -1.47 (inactive) in [12]; -0.441 (inactive) in experiment [13]; -1.37 (inactive) in experiment [14]; -0.351 (inactive) in [16].

The values above are taken from PubChem BioAssay.
